G9a block: qHTS Assay for Inhibitors of Histone Lysine Methyltransferase G9a; Potency, µM (highest dose often 102 µM), without a hit: at the top dose activity, negative = inhibition, hits mostly inhibitors; Histone-lysine N-methyltransferase EHMT2 (Homo sapiens), Q96KQ7; actives 8.8% (n = 350,000); G9a H3K9 monomethylation, AlphaScreen, 2 h; also: % is scaled to controls: 0 for no effect and ±100 for the full control effect; nearly all actives have a fitted effect of over 75% in size
Target sequence (Q96KQ7 913-1193 limits assumed): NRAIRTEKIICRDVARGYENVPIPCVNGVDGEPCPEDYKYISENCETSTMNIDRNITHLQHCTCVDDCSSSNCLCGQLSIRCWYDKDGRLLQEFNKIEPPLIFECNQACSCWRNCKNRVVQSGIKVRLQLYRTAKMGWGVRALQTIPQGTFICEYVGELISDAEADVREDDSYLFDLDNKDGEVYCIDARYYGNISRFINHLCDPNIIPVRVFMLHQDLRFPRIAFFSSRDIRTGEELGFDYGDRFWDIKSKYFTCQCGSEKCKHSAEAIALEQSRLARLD
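G9a (20 nM) was preincubated 15 min with compound, then reacted 2 h at room temperature with 500 nM biotin-H3K9 peptide and 20 µM SAM. Monomethyl-H3K9 detected by AlphaScreen using anti-H3K9me1 antibody.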
BAZ2B inh: qHTS Assay for Inhibitors of BAZ2B | Bromodomain adjacent to zinc finger domain protein 2B (Homo sapiens), Q9UIF8 | AlphaScreen BAZ2B-H3K14Ac peptide displacement | Potency, µM (series often up to 114 µM), for the others: top-dose activity change, negative = inhibition, hits mostly inhibitors | actives 4.4% (n = 360,000) | AID 504333, 2011; also: % is scaled to controls: 0 for no effect and ±100 for the full control effect; nearly all actives have a fitted effect of over 60% in size
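Inhibition is scored as reduced AlphaScreen emission. The BAZ2B/b-H3(5-23)K14Ac complex (50 nM each) in PBS pH 7.4, 0.01% Tween-20 meets compound (up to 110 uM) for 30 min at RT before bead addition.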
GLS inh: qHTS for Inhibitors of Glutaminase (GLS) | Glutaminase kidney isoform, mitochondrial (Homo sapiens), O94925 | GLS enzymatic activity, qHTS titration | actives 0.21% (n = 410,000) | Potency, µM (highest dose often 45.5 µM), for inactives: top-dose activity change, negative = inhibition, actives largely listed as inhibitors; also: % is scaled to controls: 0 for no effect and ±100 for the full control effect
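Read-out is an Amplex red fluorescence increase coupled through glutamate oxidase and HRP, measured before and after 30 min room-temperature incubation. hKGA is in 45 mM KH2PO4 (pH 8.2) with 0.02% Tween-20; glutamine added as 1mM solution.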
L3MBTL1 block: qHTS Assay for the Inhibitors of L3MBTL1. Potency, µM (doses to about 57.1 µM), for the others: top-dose activity, negative = inhibition, usual class: inhibitors. AlphaScreen L3MBTL1–H3K9me1 peptide binding. Lethal(3)malignant brain tumor-like protein 1 (Homo sapiens), Q9Y468. actives 0.66% (n = 230,000); also: % is scaled to controls: 0 for no effect and ±100 for the full control effect; nearly all actives have a fitted effect of over 60% in size
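AlphaScreen assay: L3MBTL1 (50 nM final) was preincubated 30 min at room temperature with biotinylated H3(1-15)K9me1 peptide (75 nM final), then 30 min with library compounds; streptavidin donor and nickel chelate acceptor beads (10 ug/mL final) added, 30 min dark.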
HP1b chromo inh: HTS for Inhibitors of HP1-beta Chromodomain Interactions with Methylated Histone Tails; AID 540317, 2011; Potency, µM (highest dose often 114 µM), inactives show at the highest dose activity change, negative = inhibition, hits mostly inhibitors; AlphaScreen HP1-beta / biotin-H3K9me3 peptide binding; actives 0.56% (n = 390,000); Chromobox protein homolog 1 (Homo sapiens), P83916; also: nearly all actives have a fitted effect of over 70% in size
Target sequence (P83916 whole entry, looked up): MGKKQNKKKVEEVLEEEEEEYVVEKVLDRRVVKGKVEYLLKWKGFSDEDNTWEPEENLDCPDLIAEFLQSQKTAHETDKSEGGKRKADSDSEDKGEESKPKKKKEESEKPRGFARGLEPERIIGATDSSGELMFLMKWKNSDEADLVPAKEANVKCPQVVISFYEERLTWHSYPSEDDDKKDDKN
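AlphaScreen: HP1-beta (50 nM) preformed 30 min with biotin-H3(1-18)K9me3 peptide (50 nM) in PBS pH 7.4, 0.01% Tween-20. Compound added for 30 min at RT, then streptavidin donor/nickel chelate acceptor beads (10 ug/mL) for 30 min.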
JMJD2A Tudor: qHTS Assay for Inhibitors of JMJD2A-Tudor Domain; Lysine-specific demethylase 4A (Homo sapiens), O75164; AlphaScreen JMJD2A-Tudor / H3K4me3 peptide binding; Potency, µM (titrated, usually from 114 µM), inactives show at the highest dose activity change, negative = inhibition, actives largely listed as inhibitors; actives 4.4% (n = 390,000); AID 504339, 2011; also: % is scaled to controls: 0 for no effect and ±100 for the full control effect; nearly all actives have a fitted effect of over 50% in size
An asterisk follows results filed as active; u = inconclusive; x = no result shown; ! = not active in a repeat; [ ] = another dose, or the depositor's remark. An excerpt weighted towards active compounds, which were near 10% of everything screened. Calls follow the shape of the dose curve; as a rule, active = well fitted curve in the direction sought with a large enough effect; inconclusive = small, poorly fitted or top-dose-only effect, or another doubt; inactive = no such curve, though single readings can be large; an effect the other way counts as inactive or inconclusive. Potency is read from the fitted curve at half-maximal effect.

SMILES	G9a block	BAZ2B inh	GLS inh	L3MBTL1 block	HP1b chromo inh	JMJD2A Tudor
O=C(NCC1CCCO1)C1CCCN1C(=O)NC1CCCCC1 (stereo not given)	15%	5%	0%	4%	19%	-15%
CCOC(=O)c1cc(C)n(CC2CCC(C(=O)Nc3ccc(Cl)cc3)CC2)c1C (stereo not given)	u	-17%	-10%	x	40%	-8%
Cc1c(C(=O)N(Cc2ccccc2F)C2CCS(=O)(=O)C2)oc2ccc(F)cc12 (stereo not given)	-3%[59 µM]	-2%	-2%	x	43%	-25%
COc1ccccc1N1CCN(C(=O)c2cc(-c3ccc(F)cc3)[nH]c2C)CC1	50µM*	u	13%	x	u	56µM*
O=C(CCCCCn1c(=O)c2sccc2n(CC(=O)Nc2ccccc2F)c1=O)NCc1ccc2c(c1)OCO2	-1%[59 µM]	2%	u	x	16%	-9%
Cc1ccc(C2=N/C(=C\c3cccs3)C(=O)N2Nc2ccccc2)cc1	u	35µM*	7%	-17%	u	u
COCC(C)n1c(C)cc(C(=O)CSc2nnc(N)s2)c1C (stereo not given)	6.3µM*	-35%	14%	x	16%	-25%
CCOCCCNC(=O)C1CCN(Cc2ccc(OCc3ccccc3)c(OC)c2)CC1	50µM*	-11%	-1%	0%	10%	u
Cc1cccc(NC(=O)CN2C(=O)S/C(=C\c3cc(C)n(C)c3C)C2=O)c1	-7%[59 µM]	0%	0%	-9%	29%	-17%
CC(=O)Nc1ccc(NC(=O)C(NC(=O)C2CCC(C)CC2)C(C)C)cc1 (stereo not given)	-31%[59 µM]	6%	3%	x	24%	-9%
Cc1nn(C(C)C(=O)NNC(=S)Nc2ccc(Cl)cc2)c(C)c1[N+](=O)[O-] (stereo not given)	8.9µM*	-5%	11%	x	3%	-22%
CCc1cccc(CC)c1NS(=O)(=O)c1ccc2c(c1)CCN2C(=O)C1CC1	1%[59 µM]	x	8%	x	33%	1%
CCOC(=O)c1c(C)c(C(=O)NCc2ccco2)c(C)n1Cc1ccccc1	u	u	-15%	-1%	-31%	35µM*
Cc1nn(CC(=O)Nc2ccccc2C(F)(F)F)c(=O)c2cccn12	3.2µM*!	22µM*!	1%	x	u	8.9µM*!
Cc1c(C(=O)Nc2ccc(F)cc2)oc2ccc(S(=O)(=O)N3CCCCCC3)cc12	u	-7%	-5%	x	-16%	-19%
C/C(=N/NS(=O)(=O)c1cc(C)ccc1C)c1ccc2c(c1)OCO2	9%	-25%	7%	x	23%	-18%
CC(C(=O)O/N=C(\N)c1ccccn1)c1ccc([N+](=O)[O-])cc1 (stereo not given)	u	56µM*	-2%	x	27%	-7%
COc1ccc(-c2nc(-c3ccccc3)c(-c3ccccc3)[nH]2)cc1Br	-29%[59 µM]	-4%	-12%	x	23%	-10%
CCOC(=O)c1c(NC(=O)CSc2nnc(N)s2)sc(C)c1-c1ccc(C)cc1	40µM*	-11%	-4%	-8%	9%	u
Cc1ccc(C2C=C(c3ccc(Cl)cc3)Nc3nc(NS(=O)(=O)c4ccccc4)nn32)cc1 (stereo not given)	u	-1%	-19%	x	52%	15%
CC(C)C(=O)NC1CC(=O)N(c2ccc3c(c2)OCCO3)C1 (stereo not given)	-12%[59 µM]	3%	3%	x	59%	-12%
CCn1c(-c2cc(-c3ccc(OC(C)C)cc3)nc3ccccc23)n[nH]c1=S	28µM*	-34%	-9%	x	4%	-20%
